Assay results reported in PubChem BioAssay (NCI).
Values joined by “and” are separate entries in the source; they are usually repeats but may differ in a detail not shown here. Equal values may be shown once. This is part of a sample that, as a whole, favours compounds with a hit. Of some 83,000 tested, about 20% had one in any assay.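 Values shown are percent growth following 48 h exposure of cells in 96-well plates to a single concentration of compound; below 10 was considered active.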 Unmarked numbers belong to inactive results. Active and inactive are the calls of the source.

What follows are compounds tested on MDA-MB-468 breast (assay: NCI-60 one-dose screen, 48 h (100 = growth as untreated, 0 = no growth, -100 = all killed)). Conditions: 10 µM unless noted.

| Structure (SMILES) | growth |
| --- | --- |
| O=C1NC(=S)N[C@H]1CC(=O)n1cnc2ccccc21 | 86.3% |
| O=C1NC(=O)c2c1c1c3ccccc3ccc1c1[nH]c3ccc(Br)cc3c21 | -12.5% (active) |
| O=C(O)/C=C/c1cn(-c2ccccc2)nc1-c1ccc(F)cc1 | 104% |
| CC(C)(C)OC(=O)N[C@@H](Cc1ccccc1)C(=O)N(Cc1ccccc1)C1(C(=O)NCc2ccccc2)CCN(Cc2ccccc2)CC1 | 7.09% (active) |
| Cl.Fc1c[c-]c(-c2ccccn2)c(F)c1.[Pt].c1ccc([PH+](c2ccccc2)c2ccccc2[PH+](c2ccccc2)c2ccccc2)cc1 | -85.8% (active) |
| CCC1(/C=N/NC(N)=S)NC(=O)NC1=O (centres undefined) | 106% |
| CN=C(N)N/N=C(\c1ccccc1)c1ccc(Br)cc1 | 1.8% (active) |
| CC(C)(C)c1ccc(S(=O)(=O)Oc2ccc(-c3sc4cc(OS(=O)(=O)c5ccc(C(C)(C)C)cc5)ccc4c3C(=O)c3ccc(OCCN4CCCCC4)cc3)cc2)cc1 | 90% |
| O=[N+]([O-])c1cc[n+]([O-])cc1 | 98.1% |
| Oc1ccccc1/C=N\NC(=S)N/N=C/c1ccccc1O | 32.2% and 11.3% |
| CC1(C)CC[C@]2(C(=O)O)CC[C@]3(C)C(=CC[C@@H]4[C@@]5(C)C/C(=C/c6cccnc6)[C@H](O)C(C)(C)[C@@H]5CC[C@]43C)[C@@H]2C1 | 4.01% [100 µM] (active) |
| CCN1CCN(c2nc(C)cc(N(CCCNc3ccnc4cc(Cl)ccc34)Cc3ccc4c(c3)OCO4)n2)CC1 | -33.5% (active) |
| CCCCCCCCN1C(=O)/C(=c2\sc3n(c2=O)C2C(NN=3)N(CC)C(=O)N2CC)c2ccccc21 (centres undefined) | 68.3% |
| C[C@H]1[C@H](C)CC[C@]2(COC(=O)CCC(=O)O)CC[C@]3(C)C(=CC[C@@H]4[C@@]5(C)CCCNC(C)(C)[C@@H]5CC[C@]43C)[C@H]12 | 69% [100 µM] |
| O=Cc1ccc([N+](=O)[O-])s1 | 103% |
| Cc1cc(-c2cc(C)c(O)c(C)c2)cc(C)c1O | 26.1% |
| COc1ccc2c(c1)C/C(=C\c1cc(-c3ccc4c(c3)OCO4)n[nH]1)C2=O | 37.8% |

| Structure (SMILES) | growth |
| --- | --- |
| O=C(O)c1cccc([N+](=O)[O-])c1/C=C/c1ccccc1 | 102% |
| CSc1ccc(-c2cc(-c3ccc(NC(=O)CCCN4CCCC4)cc3)nc(-c3ccc(NC(=O)CCCN4CCCC4)cc3)c2)cc1 | 14.4% |
| COc1ccc([C@@H]2c3[nH]c4ccccc4c3CC3C(=O)N(C4CCN(Cc5c(F)cccc5F)CC4)CC(=O)N32)c(OC)c1 (some centres undefined) | 40.6% [5.26 µM] |
| Cc1ccc(C(=O)/C(=C\c2ccc([N+](=O)[O-])cc2)S(=O)Cc2ccc(F)cc2)cc1 (centres undefined) | -10.3% (active) |
| Cc1cccc(Oc2ccc(Nc3ncnc4ccc(NC(=O)CN(C)C)cc34)cc2Cl)c1 | -45.2% (active) |
| Cn1c(N2N=C(c3ccc(Cl)cc3)CC2c2ccccc2)nc(-c2ccccc2)c(C#N)c1=O (centres undefined) | 74% |
| C=CCNc1ccc2c3c(cccc13)C(=O)N(CC=C)C2=O | 60.3% |
| COc1cc(OC)cc(C2C(C#N)=C(N)Oc3c2ccc2ccc(O)cc32)c1 (centres undefined) | -16.6% (active) |
| COc1cccc2nc(Nc3cccc(NC(=O)c4ccc(N5CCN(C)CC5)c(C(F)(F)F)c4)c3)ccc12 | 20.2% |
| COc1cc(C2CC(c3cc(OC)c(OCCCOc4ccc(-n5c(/C=C/c6ccccc6)nc6ccccc6c5=O)cc4)c(OC)c3)=NO2)cc(OC)c1OC (centres undefined) | 104% |
| COc1ccc(CCCc2c3[n+](cc4c(OC)c(OC)ccc24)CCc2cc4c(cc2-3)OCO4)cc1 | 1.74% (active) |
| NC(=S)N/N=C(/C=C/c1cn(-c2ccccc2)nc1-c1ccc(Cl)cc1)c1cc2ccccc2oc1=O | 52.2% |
| CCNc1ccc(-c2nc3ccccc3n3cccc23)cc1 | 2.19% (active) |
| CNC(=O)Nc1ccc(-c2nc(N3CCOCC3)nc3c2cnn3C2CCOCC2)cc1 | -34.4% (active) |
| COc1ccc2[nH]c(C(=O)N3CCN(C(=O)OCc4ccc5c(Br)cc(Br)c(O)c5n4)CC3)cc2c1 | -80.5% (active) |
| CCCCCc1c(C)[nH]c(/C=c2\[nH]/c(=C3/C=c4ccccc4=N3)cc2OC)c1C | -63.8% (active) |
| CCCCCCCCCCCCNC(=O)[C@H]1CSC(c2ccsc2)N1 (some centres undefined) | -74.1% (active) |
